# Bioassay records deposited in PubChem by several laboratories.
# Rows were chosen to be rich in hits. Some 3.3% of all compounds tested hit in one or more screens of this group.
# Mcl1-Bid inh = Mcl-1/Bid binding inhibitors, primary screen, biochemical, TR-FRET, 1536-well; TR-FRET Mcl-1/Bid-Dy647 peptide binding; actives 0.97% (n = 220,000); inhibition, % at 21.7 µM; Induced myeloid leukemia cell differentiation protein Mcl-1 (Homo sapiens), Q07820;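 active = compounds that cut the binding signal by more than half at the single screening dose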;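 also: His-tagged Mcl-1 with europium anti-His antibody binding Bid BH3 peptide; 0% = Mcl-1 plus peptide wells and 100% = peptide-only wells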
# Target sequence (Q07820 whole entry, looked up): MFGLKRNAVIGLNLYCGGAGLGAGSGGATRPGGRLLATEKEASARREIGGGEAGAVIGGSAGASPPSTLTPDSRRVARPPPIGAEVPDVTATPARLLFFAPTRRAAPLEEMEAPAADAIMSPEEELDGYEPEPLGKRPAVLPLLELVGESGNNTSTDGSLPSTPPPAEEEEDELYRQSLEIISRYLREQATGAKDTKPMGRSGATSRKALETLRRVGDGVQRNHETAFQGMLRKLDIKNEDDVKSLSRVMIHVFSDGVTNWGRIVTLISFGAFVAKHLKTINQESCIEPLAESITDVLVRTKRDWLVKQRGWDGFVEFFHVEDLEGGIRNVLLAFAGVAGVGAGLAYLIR
# eIF4E-4G inh = eIF4E–eIF4G protein interaction inhibitors, primary screen, biochemical, uHTS, TR-FRET, eIF4GI fragment; actives 0.37% (n = 220,000); inhibition, % at 21.7 µM; Eukaryotic translation initiation factor 4E (Mus musculus) + Eukaryotic translation …; TR-FRET eIF4E-eIF4GI(517-606) binding, 2 h;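 also: 0% = full FRET control wells and 100% = background wells lacking eIF4GI fragment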
# Bim-Mcl-1 = inhibitors of Bim peptide binding to Mcl-1, primary screen, biochemical, bead-based flow cytometry, multiplex; Induced myeloid leukemia cell differentiation protein Mcl-1 (Homo sapiens), Q07820; actives 0.1% (n = 190,000); inhibition, % at 10 µM; Bim peptide-Mcl-1 binding; in the data active = inhibition above about 40%;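 also: 0% = no compound tracer wells and 100% = peptide blocker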
# Mcl1 Noxa PPI = Mcl-1/Noxa binding inhibitors, primary screen, biochemical, TR-FRET, 1536-well; Induced myeloid leukemia cell differentiation protein Mcl-1 (Homo sapiens), Q07820; TR-FRET Mcl-1/Noxa peptide binding, 2 h; inhibition, % at 21.7 µM; actives 1.5% (n = 220,000); AID 1022, 2008;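 active = compounds that cut the protein-peptide binding signal by more than 50% relative to plate controls in a single-dose test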;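 also: His-tagged Mcl-1 with rhodamine Noxa BH3 peptide and terbium anti-His antibody; 0% = Mcl-1 plus Noxa peptide wells and 100% = peptide-only wells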
# 14-3-3 Bad PPI = inhibitors of 14-3-3 zeta/Bad binding, primary screen, biochemical, TR-FRET, bovine 14-3-3 zeta. 14-3-3 protein zeta/delta (Bos taurus), P63103. TR-FRET 14-3-3zeta/Dy647-pBad peptide displacement, 1 h. inhibition, % at 21.7 µM. actives 0.71% (n = 220,000). AID 781, 2007;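 active = inhibition above about 70%, limit read from the data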;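 also: 0% = full 14-3-3 plus peptide FRET controls and 100% = background without 14-3-3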
# Target sequence (P63103 whole entry, looked up): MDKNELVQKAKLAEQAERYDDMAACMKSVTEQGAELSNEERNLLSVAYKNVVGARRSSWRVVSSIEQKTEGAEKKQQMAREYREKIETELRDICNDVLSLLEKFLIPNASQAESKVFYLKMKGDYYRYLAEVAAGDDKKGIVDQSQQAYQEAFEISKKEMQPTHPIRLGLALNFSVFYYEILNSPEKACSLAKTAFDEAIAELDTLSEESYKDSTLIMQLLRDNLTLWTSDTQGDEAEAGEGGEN
# NCF1 inh = p47phox/p22phox peptide binding inhibitors, primary screen, biochemical, uHTS, NADPH oxidase regulatory subunit. fluorescence polarization, 2 h. inhibition, % at 24.7 µM. actives 0.53% (n = 220,000);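 also: 0% = p47phox with labelled peptide and 100% = labelled peptide alone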
# Starred values were filed as active, the others as inactive; · = no result given; [ ] = dose if it differs, or a comment.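 The calls were made as follows, unless noted: active = inhibition above about 30% (limit read from the data); inactive = the rest.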
SMILES,Mcl1-Bid inh,eIF4E-4G inh,Bim-Mcl-1,Mcl1 Noxa PPI,14-3-3 Bad PPI,NCF1 inh
COc1cccc(C2C3=C(N=c4s/c(=C\c5ccc(OCC(=O)O)cc5)c(=O)n42)c2ccccc2CC3)c1 (centres undefined),22,40*,·,71*,69,-34
Cc1nc(SCC(=O)NC(=O)NC(C)C)nc(C)c1C,-15,4,0,64*,-3,-9
O=C(N/N=C/c1ccco1)c1ccc(N2CCCC2=O)cc1,93*,4,-1,8,-5,-5
O=C(O)COn1c(-c2ccccc2)nc2ccc([N+](=O)[O-])cc21,15,21,1,55*,53,9
CCOC(=O)C1CCN(C(=O)Nc2ccc3nc(-c4ccco4)c(-c4ccco4)nc3c2)CC1,25,44*[fluorescence artefact?],19,97*,32,-12
CN(C)c1nc(Nc2ccccc2)nc(Oc2ccc(=O)[nH]n2)n1,-15,2,-1,-16,11,-2
CC1(C)CC(=O)/C(=C\c2cccc([N+](=O)[O-])c2)C(C)(C)N1,-15,7,-17,3,2,-7
CNC(=O)CC1C(=O)N(c2ccc(OC)cc2)C(=S)N1NC(=O)c1cccc(F)c1 (centres undefined),99*,4,·,-3,-3,-3
CCOC(=O)c1cn(CC)c2ccc(S(=O)(=O)N3CC(C)CC(C)C3)cc2c1=O (centres undefined),54*,-5,0,8,22,1
CSc1nc(NCCOCCO)c2sc3nc(-c4ccco4)c4c(c3c2n1)CCC4,19,28,9,96*,30,-36
O=C(CN1CCOCC1)Nc1ccc(Oc2ccc(NC(=O)CN3CCOCC3)cc2)cc1,-37,0,-2,6,9,-8
O=C(/C=C/Nc1ccc([N+](=O)[O-])cc1)c1ccc(Br)cc1,15,-4,0,53*,25,3
Nc1ccc(C(=O)Nc2cccc(N)c2)cc1,-16,-3,·,0,-3,-6
COc1cccc(/C=N/NC(=O)c2ccc3nc[nH]c3c2)c1O,-85,4,·,48,-9,6
N=C(N)SCP(=O)(c1ccccc1)c1ccccc1,56*,-13,·,9,-1,-2
Cc1cc(N2CCCC2)nc2ccc(NC(=S)NC(C)C)cc12,-25,-6,-2,61*,-5,4
Nc1nnc(CC(=O)N/N=C/c2cccc(OCCOc3ccccc3)c2)s1,51*,-8,0,-6,11,-9
O=C(O)c1ccc(N/N=C/c2ccc(-c3cccc(Cl)c3)o2)cc1,-23,0,·,40,-7,-31
O=C(/C=C/c1ccccc1)c1ccc(NC2=NCCCS2)cc1,12,3,-2,84*,-6,-12
COC(=O)C1=C(C)N(Cc2cccnc2)C(=O)/C1=C\c1sccc1C,-72,-3,-1,17,4,-15
O=C(CCSc1ccc(Cl)cc1)c1cccs1,-6,-1,-6,57*,5,-3
C=CCOc1c(CNc2nccs2)cccc1OCC,-20,-6,-1,9,0,36*
Cc1nc(NCc2ccccn2)c2ccccc2n1,-31,26,0,-24,70*,-11
O=C(COC(=O)c1ccco1)NCc1ccc(F)cc1,-31,-5,0,5,-20,-1
C=C(C)C(=O)Nc1cccc(C2=NOC3(C2)C[C@@H](C(N)=O)N(C(=O)/C(C)=C/C)C3)c1 (some centres undefined),-114,10,·,73*,34,-6
SMILES,Mcl1-Bid inh,eIF4E-4G inh,Bim-Mcl-1,Mcl1 Noxa PPI,14-3-3 Bad PPI,NCF1 inh
COCCSc1ccccc1C(=O)Nc1cc(C)on1,-34,52*,-1,36,-5,-8
O=c1oc(-c2ccco2)nc2c1cnn2-c1ccccc1,1,6,-6,20,-1,3
COc1cccc(OC)c1C(=O)NC(=S)Nc1ccc2c(c1)OCCO2,-38,-1,0,16,-9,-6
N#C/C(=C\c1ccncc1)c1nc2ccccc2o1,-23,96*,·,31,0,-8
CCc1ccc(Nc2nnc(SCC(=O)Nc3sccc3C(N)=O)s2)cc1,-18,-7,-3,53*,-10,-19
CC1(C)C2CCC1(CS(=O)(=O)N1CCC(C(=O)O)CC1)C(=O)C2 (centres undefined),-13,-2,·,-5,-4,-4
O=C(Cn1cncn1)N/N=C/c1cccc(Cl)c1,-31,6,·,10,7,-9
COc1cc(CCC(=O)NNC(=O)c2ccc(C)cc2)cc(OC)c1OC,-12,-4,1,11,-8,-3
COc1cc(/C=N/NC(=O)C(=O)NCc2ccco2)cc(Cl)c1O,-14,8,·,62*,60,1
COc1cc(-c2nc3ccccn3c2/N=C/c2cc(OC)c(O)cc2Cl)ccc1O,-46,1,-3,57*,-6,-30
O=C(N/N=C/c1ccc2ncccc2c1)c1ccco1,-31,1,3,52*,-11,3
CC1CCc2[nH]c3ccc(C(=O)NCCCOC(C)C)cc3c2C1 (centres undefined),-21,5,5,9,-8,-7
CCOCCCn1c(=S)[nH]c2cc(C(=O)NCC(OC)OC)ccc2c1=O,-36,-2,0,22,-4,-6
CCN1C(=O)/C(=C\c2cn(CCC#N)nc2-c2ccc(F)cc2)SC1=S,-8,5,0,14,-15,-54
COc1cccc(OC)c1OCCCCc1c(C)n[nH]c1C,16,3,1,20,11,-2
NS(=O)(=O)c1ccc(-c2ccc(/C=N/Nc3ccc(C(=O)O)cc3)o2)cc1,-83,0,·,59*,3,-28
COC(=O)c1sccc1NC(=O)c1c(C)noc1C,17,2,1,10,-3,7
